Shown are actives, neighbours in structure and some others; about 2.9% of the full set was active somewhere.
esBAF inh: SWI/SNF esBAF complex inhibition. reporter increase, % at 12.5 µM. mouse ES cells, Bmi1-luciferase knock-in reporter, 24 h; 100% = twice the neutral-well signal. AID 602393. 350,000 tested, 2% active; in the data active = activation above about 40%; inconclusive = no clear call, values can overlap the other calls;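 also: 0% = median of the plate's neutral control wells and 100% = double that signal; a rise in the Bmi1 reporter signal indicates esBAF inhibition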
MITF TRPM1 HTS: activators of MITF-driven TRPM1 promoter activity in SK-MEL-5 cells. SK-MEL-5 TRPM1-promoter luciferase, 24 h; % of positive control, neutral wells = 0. activation, % at 12.5 µM. 300,000 tested, 0.75% active. AID 588334;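 active = mean activation of at least 80% with every replicate also reaching 80%; inconclusive = mean reaches 80% but some replicate falls short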;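 also: 0% = neutral control wells and 100% = parthenolide positive control wells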
PvdQ acylase: P. aeruginosa PvdQ acylase inhibition; inhibition, % at 10 µM; AID 488965; 340,000 tested, 0.063% active; purified PvdQ acylase, fluorescence plate reader; in the data active = inhibition above about 30%, passing the limit was not always enough; inconclusive = no clear call, values can overlap the other calls;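 also: 0% = vehicle neutral wells and 100% = reference inhibitor wells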
Wnt act: Wnt/beta-catenin pathway activation | Wnt/beta-catenin reporter cell assay, activator, plate reader | 300,000 tested, 1.2% active | AID 743398 | activation, % at 9.35 µM; in the data active = activation above about 30%, passing the limit was not always enough; inconclusive = no clear call, values can overlap the other calls;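 also: 0% = neutral control wells and 100% = positive control wells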
Vif inh: blocks HIV Vif function; HEK293T cells, Vif self-association by quenched fluorescence, imaging, 24 h; inhibition, % at 7.49 µM; 340,000 tested, 0.35% active; AID 602346; in the data active = inhibition above about 50%, passing the limit was not always enough; inconclusive = no clear call, values can overlap the other calls; inactive = below about 31%
Glyco luc inh: blocks N-linked glycosylation in D54 reporter cells; D54 ERlucT glycosylation luciferase reporter, 24 h; percent of 100 nM tunicamycin response; reporter increase, % at 12.5 µM; 360,000 tested, 0.23% active; AID 588692;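 active = mean luciferase reporter signal, scaled so untreated is 0 and the glycosylation-blocking control 100, at or above a set limit in every replicate; inconclusive = mean reaches the limit but not every replicate does; inactive = mean below the limit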;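 also: luciferase carries N-glycosylation sites so blocking glycosylation raises the light; 0% = median of neutral control wells and 100% = median of 100 nM tunicamycin wells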
Ring1 derepress: confirmation of esBAF inhibitors: Ring1 de-repression in mouse ESCs. fold change at 33 µM. AID 743176. 550 tested, under 10 active. mouse ESC E14, Ring1 mRNA RT-qPCR fold change. shares compounds with esBAF inh;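 active = Ring1 gene expression raised more than 2-fold over untreated cells in both replicates at either tested dose; inconclusive = only one replicate above 2-fold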;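 also: Ring1 transcript normalised to actin housekeeping signal by TaqMan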
Fgf4 repress: esBAF inhibition confirmed by Fgf4 repression; shares compounds with esBAF inh; mouse ESC E14, Fgf4 mRNA qPCR fold change; active compounds read low; Fgf4 expression fold change at 33 µM; 550 tested, 4% active; AID 743177;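 active = Fgf4 expression under 0.8 fold of control in both repeat measurements at one or both tested doses; inconclusive = under 0.8 fold in just a single repeat measurement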;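 also: Fgf4 transcript normalised to actin in duplex TaqMan qPCR; cells exposed to compound for 24 h before lysis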
Bmi1 derepress: confirmation of esBAF inhibitors: Bmi1 de-repression in mouse ESCs; AID 743180; mouse ESE14 ES cells, Bmi1 mRNA qPCR fold; active compounds read high; fold change at 33 µM; shares compounds with esBAF inh; 550 tested, under 10 active;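 active = Bmi1 expression fold change above 6 at either tested concentration, seen in replicate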;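 also: higher fold means more Bmi1 de-repression and stronger esBAF inhibition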
A549 cytotox: A549 cell cytotoxicity. shares compounds with esBAF inh. plate reader. cell viability change % (negative = cytotoxic), % at 25 µM, hits read low. 550 tested, under 10 active; call rule not given here
HepG2 tox SP: cytotoxicity in HepG2 cells; shares compounds with esBAF inh; plate reader; active compounds read low; activity change, negative = inhibition, % at 25 µM; 550 tested, 4% active; AID 743189; in the data active = activity change below about -50%
HEK293 cytotox SP: HEK293 cell cytotoxicity at single point; shares compounds with esBAF inh; plate reader; activity change, negative = inhibition, % at 25 µM, hits read low; 550 tested, 3% active; AID 743190; in the data active = activity change below about -38%, passing the limit was not always enough
* marks the source's active call; other numbers are inactive results; i = inactive; ? = inconclusive; nt = no result given.

SMILES	esBAF inh	MITF TRPM1 HTS	PvdQ acylase	Wnt act	Vif inh	Glyco luc inh	Ring1 derepress	Fgf4 repress	Bmi1 derepress	A549 cytotox	HepG2 tox SP	HEK293 cytotox SP
C[C@@H]1CN([C@H](C)CO)C(=O)c2cc(NC(=O)Nc3ccc4c(c3)OCO4)ccc2O[C@@H]1CN(C)S(=O)(=O)c1cccs1	-1.8	nt	nt	nt	nt	nt	nt	nt	nt	nt	nt	nt
CNc1cnc(-c2ccc(F)c(F)c2F)cn1	73.3*	nt	nt	-1.0	-1.1	0.0	1.08	0.963	1.49	-8.5	-17.4	-21.9
O=C(OCc1cc(=O)n2cc(Br)ccc2n1)C1COc2ccccc2O1 (stereo not given)	-0.1	-4.0	5.7	-0.5	-3.2	-0.2	nt	nt	nt	nt	nt	nt
COc1cccc(C(=O)NCC(=O)N/N=C/c2ccc(OC(=O)c3cccs3)c(OC)c2)c1	nt	-16.4	-4.1	-4.2	3.5	0.5	nt	nt	nt	nt	nt	nt
O=C(C[C@H]1C[C@@H]2c3cc(NC(=O)C4CCOCC4)ccc3O[C@@H]2[C@H](CO)O1)NCC(F)(F)F	-3.2	nt	nt	nt	nt	nt	nt	nt	nt	nt	nt	nt
COc1ccc(N2CCN(C(=O)c3ccc(Cn4c(=S)[nH]c5ccc(N6CCOCC6)cc5c4=O)cc3)CC2)cc1	68.3*	61.9	-3.0	20.2	1.8	-3.8	0.968	0.854	1.81	-10.4	-36.2	-9.5
COc1cc(SC)ccc1C(=O)NCC1CCCCC1	65.2*	97.3*	-11.3	0.2	3.2	2.2	1.04	0.833	1.44	-5.4	-17.3	-19.6
CC1CCN(c2oc(-c3cccc4ccccc34)nc2C#N)CC1	67.1*	?	-17.0	-4.2	-4.2	2.8	0.969	0.949	1.45	-1.2	-52.6*	-18.6
CN1c2ccc(Br)cc2[C@@H]2[C@@H](CCN2S(=O)(=O)c2cccc(F)c2)[C@H]1CO	3.9	nt	nt	nt	nt	nt	nt	nt	nt	nt	nt	nt
N#Cc1ccc(-c2cn3c(n2)SCC3)cc1	60.5*	67.8	-57.1	4.2	3.1	0.8	0.91	0.861	1.44	-6.1	-7.5	-11.0
O=C(Nc1ccc(F)c(Cl)c1)c1cc(C2CCCN(C(=O)C3CC3)C2)on1 (stereo not given)	76.6*	nt	nt	38.3*	-6.8	-3.9	1.45	0.98	2	-7.0	-4.9	-7.5
CCOC(=O)C1=C(CSc2nc(-c3ccccc3)ccc2C#N)OC(N)=C(C#N)C1c1cccnc1 (stereo not given)	72.6*	49.5	0.5	nt	nt	-10.0	1.22	?	1.73	-5.6	-15.8	11.0
Cc1ccc(-n2nnc(-c3cccnc3)n2)cc1	60.2*	101.6*	-11.5	22.3	1.7	-4.9	1.24	1.01	1.51	-3.2	-9.6	15.9
CCCN1C(=O)/C(=C/c2ccc(N3CCOCC3)cc2)NC1=S	nt	12.8	1.3	-1.6	-0.8	1.9	nt	nt	nt	nt	nt	nt
CCc1cc(-c2ccc3c(c2)COc2c4ccccc4nn2-3)on1	3.0	73.1	10.4	19.6	-4.7	-17.0	nt	nt	nt	nt	nt	nt
Cc1ccc(NC(=O)Cc2noc3ccccc23)cc1	80.5*	nt	-15.4	nt	-8.4	-0.9	1.07	0.996	0.991	2.4	-34.5	-11.7
C1=NN(c2ccccc2)C=NN1c1ccccc1	69.2*	68.4	-10.7	-5.1	2.2	-0.9	0.901	0.865	1.7	-4.7	-12.7	-59.9*
COc1ccc2nc(C)cc(NCCN3CCOCC3)c2c1	0.3	18.2	-10.5	-1.6	7.2	5.8	nt	nt	nt	nt	nt	nt
CC(C)c1ccc(CNNC(=O)c2ccccc2)cc1	69.8*	70.0	5.4	26.3	2.5	2.6	0.924	0.891	2.64	-6.5	6.3	-5.4
COc1ccc(Nc2nc(C)c(C(C)=O)s2)cc1	81.7*	nt	nt	4.5	-2.8	7.9	1.18	0.878	1.42	-4.7	-7.8	-0.3
Cn1c2ccccc2c(=O)c2cc(C#Cc3ccsc3)ccc21	62.0*	63.0	-5.4	23.9	-0.4	-0.6	1.14	?	1.42	-4.0	7.9	-5.5
Cn1c(Nc2ccccc2)nc2ccccc21	35.7	22.7	-8.7	3.7	-1.3	0.4	nt	nt	nt	nt	nt	nt
COc1ccc(-c2cc(C(=O)Nc3ccc(C(N)=O)cc3)c3ccccc3n2)cc1	57.4*	nt	-9.2	14.2	19.5	-10.6	1.37	?	1.58	-5.1	-5.5	0.7
c1ccc(CCc2nc(-c3cccnc3)no2)cc1	59.2*	71.2	-19.6	nt	-5.2	-1.9	1.14	0.903	1.58	-15.1	-24.7	-18.9
Cc1nc2ccc3nc(NC(=O)C4COc5ccccc5O4)sc3c2s1 (stereo not given)	12.2	nt	-0.2	0.4	nt	1.9	nt	nt	nt	nt	nt	nt
SMILES	esBAF inh	MITF TRPM1 HTS	PvdQ acylase	Wnt act	Vif inh	Glyco luc inh	Ring1 derepress	Fgf4 repress	Bmi1 derepress	A549 cytotox	HepG2 tox SP	HEK293 cytotox SP
CN(C(=O)c1ccc2c(Cl)c3c(nc2c1)CCC3)c1ccccc1	87.9*	nt	-7.1	25.1	-5.8	-2.3	1.4	0.984	1.76	2.7	-22.7	1.3
C[C@@H]1CCCCO[C@@H](CN(C)S(C)(=O)=O)[C@H](C)CN([C@@H](C)CO)C(=O)c2cc(NC(=O)C3CCCCC3)ccc2O1	-3.1	nt	nt	nt	nt	nt	nt	nt	nt	nt	nt	nt
COc1cc(Cl)ccc1OCc1cc(C(=O)NC(C)Cc2cccnc2)no1 (stereo not given)	35.6	44.2	-0.7	-3.6	-0.9	-0.1	nt	nt	nt	nt	nt	nt
NC(=O)c1sc2nc(-c3cccs3)ccc2c1N	58.8*	14.1	9.7	12.7	-9.3	3.8	0.994	0.942	1.19	-9.1	-26.2	-8.7
N#Cc1nc(-c2cccc3ccccc23)oc1N1CCCCC1	5.5	78.5	-14.4	nt	15.4	2.1	nt	nt	nt	nt	nt	nt
CO[C@H]1CN(C)C(=O)c2cc(NC(=O)c3ccno3)ccc2OC[C@H](C)NC[C@@H]1C	-6.4	nt	nt	nt	nt	nt	nt	nt	nt	nt	nt	nt
CC(C)CNC(=O)C(=O)N/N=C/c1cccs1	20.6	-4.8	6.5	8.6	4.5	0.7	nt	nt	nt	nt	nt	nt
COc1ccc(NC(=O)O/N=C/c2ccccc2)cc1	52.9*	75.0	-13.5	38.7*	10.6	-1.1	1.02	?	1.66	-8.6	-33.6	-8.8
COc1ccc(NC(=O)Cn2c(=O)oc3cc(S(=O)(=O)N4CCCC4)ccc32)c(OC)c1	-12.2	nt	-3.5	-2.1	-6.1	-1.2	nt	nt	nt	nt	nt	nt
CC(=O)c1cccc(OCc2cc(C(=O)N3C[C@H]4CC[C@H]3C4)no2)c1	?	47.2	5.7	1.0	-4.2	1.2	nt	nt	nt	nt	nt	nt
COc1ccc(-c2cc(C(=O)N3CCN(c4ccccc4O)CC3)c3ccccc3n2)cc1	63.7*	nt	-13.0	7.2	-4.2	-6.5	0.959	0.925	1.31	-10.6	-44.2	-27.2
c1ccc(-n2ncc3c2ncn2cnnc32)cc1	6.3	3.9	-14.5	nt	4.4	0.9	nt	nt	nt	nt	nt	nt
